Measured values taken from PubChem BioAssay (NCI).
This is part of a sample that, as a whole, favours compounds with a hit. Of some 83,000 tested, about 20% had one in any assay.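 Assay: single dose, 48 h. Readout: percent growth (0 = no net growth; negative = cell death). Active: <10.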 Values without a mark were called inactive. Active and inactive are the calls of the source.

The compounds below were run on MDA-MB-468 breast (assay: NCI-60 one-dose screen, 48 h (100 = growth as untreated, 0 = no growth, -100 = all killed)). Settings: 10 µM unless noted.

| SMILES | growth |
| --- | --- |
| O=C(CCCn1c2c(sc3ccccc32)c(=O)n2nnc(-c3ccccc3)c12)NCCc1cnc[nH]1 | -91% (active) |
| COc1cc(Cn2ccc3c2-c2oncc2CC3)cc(OC)c1 | 10.9% |
| CCc1cc(Cl)c(OC)c(C(=O)NCC2CCCN2CC)c1O (stereo not given) | 77.1% |
| CCCCCCC(CC#N)(CCC)CCCC (stereo not given) | 101% |
| Oc1ccc2cc(Br)ccc2c1-c1c(O)ccc2cc(Br)ccc12 | 90.9% |
| CC(C)(CCN=C(N)Nc1ccccn1)c1ccc(C(F)(F)F)cc1 | 3.96% (active) |
| NCCNc1ccc2cc(-c3nc4ccccc4[nH]3)c(=O)oc2c1 | 94.9% |
| COc1cc2c(c3c1c(=O)c1cccc(F)c1n3C)C=CC(C)(C)O2 | 42.7% |
| CCSc1nc(-c2cccs2)n2nc(-c3ccco3)cc2n1 | -37.1% (active) |
| COc1ccc2nc(-c3ccc(Cl)cc3)cc(C(=O)N3N=C(c4ccc(N)cc4)CC3c3ccccc3)c2c1 (stereo not given) | 30.9% |
| O=C1/C(=C\c2ccc(F)cc2)CN(C(=O)c2ccc([N+](=O)[O-])cc2)C/C1=C\c1ccc(F)cc1 | 0.822% (active) |
| CCCCCC(CCC)COC(=O)c1ccc(OC)cc1 (stereo not given) | 104% |
| C#C[C@@]1(O)[C@@H](CO)O[C@@H](n2cc(C(F)(F)F)c3c(N)ncnc32)[C@@H]1O | -56.3% (active) |
| COP(=O)(OC)c1nnn(-c2cccc([N+](=O)[O-])c2)c1C | 120% |
| COc1ccc(-c2nc(-c3nc4ccc(F)cc4[nH]3)cc3c2[nH]c2ccccc23)cc1 | 40% |
| CN1c2ccccc2[C@]2(Cc3ccccc3)Cc3ccccc3N[C@H]12 | 115% |
| O=C(Nc1cccc2[nH]c(C(F)(F)F)nc12)c1ccc(F)cc1 | 65.6% |
| O=C1O[C@H]([C@H](O)CO)C(O)=C1O | 90% |
| COc1cc2cc(Oc3ccc(NC(=O)Nc4ccc(Cl)c(Cl)c4)cc3)c(C)nc2cc1OCCN1CCOCC1 | 33.9% |
| COc1ccc(C/C(C)=C(\c2ccc(O)cc2)c2ccc(OCCN3CCCCC3)cc2)cc1 | 70.2% |

| SMILES | growth |
| --- | --- |
| O=C1[C@H]2Cc3c([nH]c4ccccc34)[C@@H](c3c(Cl)cccc3Cl)N2C(=O)CN1C1CCN(CC2CCCCC2)CC1 | 80.5% |
| O=[N+]([O-])c1ccc2[nH]c(=S)n(/C=C(/c3ccc(Cl)cc3Cl)S(=O)(=O)Cc3ccc(Cl)cc3Cl)c2c1 | 111% |
| NC(=O)NN=C(C1CC1)C1CC1 | 119% |
| CC1(C)OC(=O)CC1=O | 100% |
| CN1c2ccccc2C(C)(C)C12C=Cc1cc(O)ccc1O2 (stereo not given) | 4.08% (active) |
| C[C@@H](Oc1cc(C(=O)Nc2ccc(C(=O)N3CCN(C)CC3)cc2)nnc1N)c1c(Cl)ccc(F)c1Cl | 62.3% |
| O=C(CN1C(=O)NC2NC(=O)NC21)N/N=C/c1ccc(Cl)cc1Cl (stereo not given) | 99.9% |
| CN1CCC(COc2cnc(-c3cccc(Cn4nc(-c5cccc(C#N)c5)ccc4=O)c3)nc2)CC1 | 87.4% |
| CNC(=O)NCC1OC(n2cnc3c(NC(=O)Nc4ccccc4)ncnc32)C(O[Si](C)(C)C(C)(C)C)C1O[Si](C)(C)C(C)(C)C (stereo not given) | 35.8% |
| O=C(NNc1nccc(Nc2ccc(S(=O)(=O)Nc3ccncc3)cc2)n1)c1ccccc1 | 116% |
| O=c1c2cc(F)ccc2oc2c(NCCNCCO)nc3ccccc3c12 | -14.5% (active) |
| Cc1c(Cl)cccc1NC(=O)c1sc2nc3c(cc2c1N)COCC3 | 17.7% |
| Cc1cc(-c2noc(C(F)(F)F)n2)ccc1N1CCN(c2cc(C(=O)N(C)C)no2)CC1 | 15.2% |
| CCN1CCN(Cc2cn(-c3ccc(S(N)(=O)=O)cc3)nn2)CC1 | 99.7% |
| N#Cc1c(-c2ccc(F)cc2)nc2c(C#N)c(Nc3ccccc3)nn2c1N | 103% |
| CCOC(=O)c1cc2c(n1Cc1cc(OC)cc(OC)c1Br)-c1nc(NC(C)=O)sc1CCC2 | 77.7% |
| O/N=C1\CCC2CCCCC2C1 (stereo not given) | 105% |
| C=CCN(C)C | 102% |
| COc1cccc(-c2nc3sccn3c2-c2ccnc(NCCCNS(=O)(=O)c3ccc(F)cc3)c2)c1 | 13.3% |
| C=C1C(=O)O[C@H]2[C@H]1CC/C(COC(=O)C(=O)c1cn(C)c3ccc(Cl)cc13)=C\CC[C@@]1(C)O[C@@H]21 | -88.2% (active) |
